Reference: ChEMBL document CHEMBL1961873, “Compounds: GSK PKIS; Assays: Nanosyn kinase panel” (2012)

How the values were obtained:
[1] = target: Ribosomal protein S6 kinase alpha-6 (Homo sapiens) (UniProt Q9UK32); details: at 1 µM;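 further: each value is a mean inhibition of RSK4 from a GSK PKIS panel screen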
[2] = target: T1, Serine/threonine-protein kinase Sgk1 (Homo sapiens) (UniProt O00141); details: at 0.1 µM
T1 sequence (whole entry): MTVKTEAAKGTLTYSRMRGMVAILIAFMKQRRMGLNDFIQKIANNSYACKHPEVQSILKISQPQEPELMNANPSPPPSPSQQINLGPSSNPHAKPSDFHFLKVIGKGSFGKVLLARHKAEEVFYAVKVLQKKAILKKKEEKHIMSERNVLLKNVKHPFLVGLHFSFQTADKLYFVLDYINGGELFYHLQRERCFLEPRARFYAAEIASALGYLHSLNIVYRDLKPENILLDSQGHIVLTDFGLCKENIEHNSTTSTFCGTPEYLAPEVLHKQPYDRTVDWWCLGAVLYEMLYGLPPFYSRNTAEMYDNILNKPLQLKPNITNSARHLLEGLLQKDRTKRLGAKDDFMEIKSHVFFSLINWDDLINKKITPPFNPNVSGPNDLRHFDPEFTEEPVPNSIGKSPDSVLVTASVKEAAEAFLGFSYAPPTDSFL

[3] = target: T1, Serine/threonine-protein kinase Sgk1 (Homo sapiens); details: at 1 µM
[4] = target: T2, Serine/threonine-protein kinase Sgk2 (Homo sapiens) (UniProt Q9HBY8); details: at 0.1 µM
T2 sequence (whole entry): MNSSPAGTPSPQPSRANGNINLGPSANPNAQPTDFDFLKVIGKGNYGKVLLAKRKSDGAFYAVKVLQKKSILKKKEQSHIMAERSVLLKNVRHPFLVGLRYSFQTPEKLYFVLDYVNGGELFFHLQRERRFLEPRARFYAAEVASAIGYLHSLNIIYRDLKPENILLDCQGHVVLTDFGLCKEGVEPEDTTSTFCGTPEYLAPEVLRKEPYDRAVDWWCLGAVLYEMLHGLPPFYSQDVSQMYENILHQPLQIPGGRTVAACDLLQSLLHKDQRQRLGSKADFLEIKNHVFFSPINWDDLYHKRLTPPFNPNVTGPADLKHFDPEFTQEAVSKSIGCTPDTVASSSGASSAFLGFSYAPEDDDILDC

[5] = target: T2, Serine/threonine-protein kinase Sgk2 (Homo sapiens); details: at 1 µM
[6] = target: T3, Serine/threonine-protein kinase Sgk3 (Homo sapiens) (UniProt Q96BR1); details: at 0.1 µM
T3 sequence (whole entry): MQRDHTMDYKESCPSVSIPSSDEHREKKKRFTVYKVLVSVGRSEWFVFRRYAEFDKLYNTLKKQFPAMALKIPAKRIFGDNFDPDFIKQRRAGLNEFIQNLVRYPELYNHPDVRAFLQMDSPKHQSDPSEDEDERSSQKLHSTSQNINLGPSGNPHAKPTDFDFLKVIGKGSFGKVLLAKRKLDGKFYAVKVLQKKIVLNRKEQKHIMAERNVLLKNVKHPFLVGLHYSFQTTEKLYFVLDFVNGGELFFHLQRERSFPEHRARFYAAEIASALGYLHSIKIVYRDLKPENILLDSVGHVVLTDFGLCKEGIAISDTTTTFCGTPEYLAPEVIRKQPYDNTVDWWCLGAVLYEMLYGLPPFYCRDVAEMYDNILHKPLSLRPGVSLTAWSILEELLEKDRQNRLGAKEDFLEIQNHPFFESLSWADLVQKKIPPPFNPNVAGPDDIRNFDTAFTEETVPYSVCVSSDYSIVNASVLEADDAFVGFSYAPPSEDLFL

[7] = target: T3, Serine/threonine-protein kinase Sgk3 (Homo sapiens); details: at 1 µM
[8] = target: 5'-AMP-activated protein kinase catalytic subunit alpha-1 (Homo sapiens) (UniProt Q13131); details: at 0.1 µM
[9] = target: 5'-AMP-activated protein kinase catalytic subunit alpha-1 (Homo sapiens) (UniProt Q13131); details: at 1 µM
[10] = target: 5'-AMP-activated protein kinase catalytic subunit alpha-2 (Homo sapiens) (UniProt P54646); details: at 0.1 µM
[11] = target: 5'-AMP-activated protein kinase catalytic subunit alpha-2 (Homo sapiens) (UniProt P54646); details: at 1 µM
[12] = target: T4, NUAK family SNF1-like kinase 1 (Homo sapiens) (UniProt O60285); details: at 0.1 µM
T4 sequence (whole entry): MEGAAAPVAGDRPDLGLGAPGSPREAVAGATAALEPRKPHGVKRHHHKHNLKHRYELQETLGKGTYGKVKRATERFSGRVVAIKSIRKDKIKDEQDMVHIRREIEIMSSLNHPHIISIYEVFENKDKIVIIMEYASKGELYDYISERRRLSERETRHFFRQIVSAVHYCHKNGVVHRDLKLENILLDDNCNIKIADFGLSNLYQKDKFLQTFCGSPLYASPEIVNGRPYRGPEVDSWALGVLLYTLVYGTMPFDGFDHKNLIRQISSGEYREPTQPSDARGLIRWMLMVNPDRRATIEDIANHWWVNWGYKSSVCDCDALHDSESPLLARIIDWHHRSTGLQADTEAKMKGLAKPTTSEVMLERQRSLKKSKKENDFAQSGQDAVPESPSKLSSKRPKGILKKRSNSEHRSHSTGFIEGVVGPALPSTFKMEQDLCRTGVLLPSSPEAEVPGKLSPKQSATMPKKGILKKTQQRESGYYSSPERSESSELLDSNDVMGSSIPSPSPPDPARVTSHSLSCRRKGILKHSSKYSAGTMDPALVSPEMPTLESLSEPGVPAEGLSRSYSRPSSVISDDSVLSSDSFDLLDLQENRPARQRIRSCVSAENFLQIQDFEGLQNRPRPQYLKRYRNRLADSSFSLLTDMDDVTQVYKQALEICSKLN

[13] = target: T4, NUAK family SNF1-like kinase 1 (Homo sapiens); details: at 1 µM
[14] = target: T5, Serine/threonine-protein kinase BRSK1 (Homo sapiens) (UniProt Q8TDC3); details: at 0.1 µM
T5 sequence (whole entry): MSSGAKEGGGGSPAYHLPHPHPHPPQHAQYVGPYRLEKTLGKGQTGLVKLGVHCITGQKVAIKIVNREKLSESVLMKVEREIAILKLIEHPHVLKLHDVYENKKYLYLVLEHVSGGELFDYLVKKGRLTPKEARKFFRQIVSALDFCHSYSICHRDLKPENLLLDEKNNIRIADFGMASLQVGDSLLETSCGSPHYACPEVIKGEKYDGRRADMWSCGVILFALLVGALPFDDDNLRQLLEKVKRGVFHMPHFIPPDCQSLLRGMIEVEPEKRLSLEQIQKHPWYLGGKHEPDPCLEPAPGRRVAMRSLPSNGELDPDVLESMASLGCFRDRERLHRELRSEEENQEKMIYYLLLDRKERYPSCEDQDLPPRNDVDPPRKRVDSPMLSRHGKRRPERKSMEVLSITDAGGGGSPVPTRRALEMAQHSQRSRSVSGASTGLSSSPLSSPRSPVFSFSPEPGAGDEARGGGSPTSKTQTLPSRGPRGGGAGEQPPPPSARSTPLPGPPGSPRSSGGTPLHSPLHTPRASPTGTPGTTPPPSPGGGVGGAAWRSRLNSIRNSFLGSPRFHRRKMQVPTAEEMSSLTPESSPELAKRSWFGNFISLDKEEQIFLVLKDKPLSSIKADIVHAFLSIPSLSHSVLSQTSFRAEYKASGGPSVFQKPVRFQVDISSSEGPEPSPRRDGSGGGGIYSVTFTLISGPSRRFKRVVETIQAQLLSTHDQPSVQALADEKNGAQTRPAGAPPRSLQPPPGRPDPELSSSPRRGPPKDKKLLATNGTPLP

[15] = target: T5, Serine/threonine-protein kinase BRSK1 (Homo sapiens); details: at 1 µM
[16] = target: T6, Serine/threonine-protein kinase BRSK2 (Homo sapiens) (UniProt Q8IWQ3); details: at 0.1 µM
T6 sequence (whole entry): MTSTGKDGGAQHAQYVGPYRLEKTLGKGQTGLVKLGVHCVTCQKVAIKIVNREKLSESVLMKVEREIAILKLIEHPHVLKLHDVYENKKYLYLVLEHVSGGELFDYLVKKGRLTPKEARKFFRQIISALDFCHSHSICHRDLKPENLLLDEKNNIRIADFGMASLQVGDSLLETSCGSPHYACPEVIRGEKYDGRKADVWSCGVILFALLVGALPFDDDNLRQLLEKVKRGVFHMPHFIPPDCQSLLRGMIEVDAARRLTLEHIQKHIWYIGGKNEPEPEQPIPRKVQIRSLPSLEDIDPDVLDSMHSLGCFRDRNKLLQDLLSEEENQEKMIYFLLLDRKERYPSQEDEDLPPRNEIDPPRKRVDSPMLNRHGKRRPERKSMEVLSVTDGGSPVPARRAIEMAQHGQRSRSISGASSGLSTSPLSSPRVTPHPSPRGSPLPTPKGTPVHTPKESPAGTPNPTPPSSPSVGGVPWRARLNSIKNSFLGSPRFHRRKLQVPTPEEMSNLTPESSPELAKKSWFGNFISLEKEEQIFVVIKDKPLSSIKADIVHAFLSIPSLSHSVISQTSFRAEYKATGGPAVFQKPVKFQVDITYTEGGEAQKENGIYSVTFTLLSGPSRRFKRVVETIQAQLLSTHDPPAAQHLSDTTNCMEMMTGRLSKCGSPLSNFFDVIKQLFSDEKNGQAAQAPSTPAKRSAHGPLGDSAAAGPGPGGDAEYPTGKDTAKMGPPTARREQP

[17] = target: T6, Serine/threonine-protein kinase BRSK2 (Homo sapiens); details: at 1 µM
[18] = target: Calcium/calmodulin-dependent protein kinase type 1D (Homo sapiens) (UniProt Q8IU85); details: at 0.1 µM
[19] = target: Calcium/calmodulin-dependent protein kinase type 1D (Homo sapiens) (UniProt Q8IU85); details: at 1 µM
[20] = target: Calcium/calmodulin-dependent protein kinase type II subunit alpha (Homo sapiens) (UniProt Q9UQM7); details: at 0.1 µM;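 further: reported values are averages (mean inhibition of CAMK2A)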
Sequence of Calcium/calmodulin-dependent protein kinase type II subunit alpha (Homo sapiens) (Q9UQM7 whole entry): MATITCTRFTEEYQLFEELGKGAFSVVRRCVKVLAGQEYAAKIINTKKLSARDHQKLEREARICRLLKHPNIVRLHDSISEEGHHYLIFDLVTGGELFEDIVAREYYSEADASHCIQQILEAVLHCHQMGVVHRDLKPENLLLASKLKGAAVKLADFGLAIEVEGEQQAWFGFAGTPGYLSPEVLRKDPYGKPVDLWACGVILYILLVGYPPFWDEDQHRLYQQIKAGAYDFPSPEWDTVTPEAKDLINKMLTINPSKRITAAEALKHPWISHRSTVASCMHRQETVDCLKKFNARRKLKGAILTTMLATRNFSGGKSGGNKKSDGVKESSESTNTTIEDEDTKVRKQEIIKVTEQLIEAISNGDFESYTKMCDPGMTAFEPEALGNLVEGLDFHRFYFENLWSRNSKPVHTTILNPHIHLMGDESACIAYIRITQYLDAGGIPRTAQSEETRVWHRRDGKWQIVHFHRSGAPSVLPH

Sequence of 5'-AMP-activated protein kinase catalytic subunit alpha-1 (Homo sapiens) (Q13131 whole entry, looked up): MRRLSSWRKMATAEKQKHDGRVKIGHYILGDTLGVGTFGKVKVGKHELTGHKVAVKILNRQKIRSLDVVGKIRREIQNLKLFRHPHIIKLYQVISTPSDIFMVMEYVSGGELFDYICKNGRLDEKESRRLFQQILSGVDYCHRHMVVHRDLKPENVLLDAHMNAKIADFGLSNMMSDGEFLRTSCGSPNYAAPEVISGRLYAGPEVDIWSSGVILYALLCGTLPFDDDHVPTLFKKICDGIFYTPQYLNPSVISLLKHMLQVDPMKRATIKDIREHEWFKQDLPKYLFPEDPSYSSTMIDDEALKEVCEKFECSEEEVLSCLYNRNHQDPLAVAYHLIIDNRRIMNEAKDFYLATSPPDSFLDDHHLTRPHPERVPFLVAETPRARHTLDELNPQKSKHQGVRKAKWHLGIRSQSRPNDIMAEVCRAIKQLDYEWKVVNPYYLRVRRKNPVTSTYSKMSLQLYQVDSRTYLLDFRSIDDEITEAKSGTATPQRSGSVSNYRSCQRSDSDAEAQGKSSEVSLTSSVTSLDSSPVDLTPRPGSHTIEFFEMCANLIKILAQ
Sequence of Calcium/calmodulin-dependent protein kinase type 1D (Homo sapiens) (Q8IU85 whole entry, looked up): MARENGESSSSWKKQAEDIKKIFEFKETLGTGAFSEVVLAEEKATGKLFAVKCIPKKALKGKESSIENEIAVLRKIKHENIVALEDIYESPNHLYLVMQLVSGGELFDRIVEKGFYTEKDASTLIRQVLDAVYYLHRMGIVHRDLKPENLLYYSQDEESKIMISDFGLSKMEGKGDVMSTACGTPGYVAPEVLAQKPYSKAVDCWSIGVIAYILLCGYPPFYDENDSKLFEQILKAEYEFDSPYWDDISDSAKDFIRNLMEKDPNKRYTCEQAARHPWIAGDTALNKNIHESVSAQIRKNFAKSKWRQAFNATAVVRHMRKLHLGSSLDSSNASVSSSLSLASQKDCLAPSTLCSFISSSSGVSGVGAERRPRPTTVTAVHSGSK
Sequence of Ribosomal protein S6 kinase alpha-6 (Homo sapiens) (Q9UK32 whole entry): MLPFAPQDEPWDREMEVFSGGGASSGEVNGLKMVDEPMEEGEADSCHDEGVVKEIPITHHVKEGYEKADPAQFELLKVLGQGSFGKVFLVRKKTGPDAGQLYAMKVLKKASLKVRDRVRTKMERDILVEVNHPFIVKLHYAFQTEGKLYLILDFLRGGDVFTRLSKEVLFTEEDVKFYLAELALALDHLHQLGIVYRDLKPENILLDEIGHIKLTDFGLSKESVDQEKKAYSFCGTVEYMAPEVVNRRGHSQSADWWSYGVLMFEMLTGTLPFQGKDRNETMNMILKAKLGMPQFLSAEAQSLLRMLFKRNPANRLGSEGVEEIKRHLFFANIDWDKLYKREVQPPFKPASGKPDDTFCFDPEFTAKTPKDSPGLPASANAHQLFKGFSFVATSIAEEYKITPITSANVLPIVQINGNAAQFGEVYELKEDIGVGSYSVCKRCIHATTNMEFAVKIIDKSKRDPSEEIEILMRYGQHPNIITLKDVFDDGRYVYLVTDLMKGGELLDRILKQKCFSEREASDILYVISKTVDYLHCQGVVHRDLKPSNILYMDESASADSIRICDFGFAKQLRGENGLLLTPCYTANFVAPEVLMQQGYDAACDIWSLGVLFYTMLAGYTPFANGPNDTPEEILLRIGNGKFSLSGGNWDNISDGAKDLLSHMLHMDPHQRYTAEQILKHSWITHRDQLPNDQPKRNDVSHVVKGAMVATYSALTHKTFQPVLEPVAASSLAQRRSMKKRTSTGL
Sequence of 5'-AMP-activated protein kinase catalytic subunit alpha-2 (Homo sapiens) (P54646 whole entry, looked up): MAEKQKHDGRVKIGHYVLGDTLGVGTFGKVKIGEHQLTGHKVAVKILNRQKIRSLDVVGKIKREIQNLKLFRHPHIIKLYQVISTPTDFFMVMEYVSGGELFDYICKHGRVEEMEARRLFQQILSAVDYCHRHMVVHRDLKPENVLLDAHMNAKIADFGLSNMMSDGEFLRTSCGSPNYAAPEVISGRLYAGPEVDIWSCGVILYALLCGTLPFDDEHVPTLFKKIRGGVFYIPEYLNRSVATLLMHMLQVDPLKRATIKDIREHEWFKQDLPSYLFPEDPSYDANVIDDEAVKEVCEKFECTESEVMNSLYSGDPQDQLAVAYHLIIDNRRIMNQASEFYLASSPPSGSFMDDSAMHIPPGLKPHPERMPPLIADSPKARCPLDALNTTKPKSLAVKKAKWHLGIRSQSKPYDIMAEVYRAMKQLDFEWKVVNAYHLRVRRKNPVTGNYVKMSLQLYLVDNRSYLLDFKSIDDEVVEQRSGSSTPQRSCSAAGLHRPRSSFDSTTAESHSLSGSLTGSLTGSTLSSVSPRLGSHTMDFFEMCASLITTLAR

Compound	inhibition [1] [%]	inhibition [2] [%]	inhibition [3] [%]	inhibition [4] [%]	inhibition [5] [%]	inhibition [6] [%]	inhibition [7] [%]	inhibition [8] [%]	inhibition [9] [%]	inhibition [10] [%]	inhibition [11] [%]	inhibition [12] [%]	inhibition [13] [%]	inhibition [14] [%]	inhibition [15] [%]	inhibition [16] [%]	inhibition [17] [%]	inhibition [18] [%]	inhibition [19] [%]	inhibition [20] [%]
CNC(=O)c1cncc(/C=C/c2ccccc2C)c1	0.63	3.1	5.48	2.67	0.66	1.58	4.02	3.16	7.91	2.05	6.66	2.2	9.32	2.32	15	3.54	17.4	-0.17	-0.91	4.14
FC(F)(F)CNc1nccc(-c2cnn3ncccc23)n1	0.2	1.25	1.46	0	0.87	2.93	4.28	1.91	2.67	0.68	2.02	2.93	1.68	1.54	4.3	3.14	5.75	0.18	0.52	0.49
N#Cc1ccc2c(-c3ccnc(NC4CC4)n3)c(-c3ccc(F)cc3)nn2c1	1.24	1.64	1.98	-0.02	-1.14	2.02	1.13	0.78	0.77	0.36	1.42	-1.39	-2.95	-0.28	-0.2	-0.61	1.09	-0.16	0.14	-0.56
c1cnn2ncc(-c3ccnc(NCCCN4CCOCC4)n3)c2c1	0.49	1.8	3.79	0.34	5.05	5.66	8.34	2.28	2.5	3.24	2.36	-0.66	0.6	0.82	1.97	1.69	1.28	-0.6	-0.17	2.86
COC(=O)Nc1nc2cc(Oc3ccc(NC(=O)Nc4ccccc4)cc3)ccc2[nH]1	0.36	2.77	5.31	0.16	3.69	3.38	5.17	2.62	2.79	0.01	0.9	-0.53	-0.72	-0.86	0.34	0.79	2.06	0.99	-1.18	2.23
COc1cc(Nc2ncc(-c3ccccc3)o2)cc(OC)c1	2.83	3.1	4.7	3.93	4.37	3.26	3	2.43	5.67	2.86	8.23	5.89	32.7	-1.27	8.79	2.68	7.23	-0.33	-0.66	2.98
CCN1CCC(C(=O)Nc2n[nH]c3nnc(-c4cccc(F)c4F)cc23)CC1	0.55	0.58	1.25	2.32	0.65	-1.34	1.23	0.5	2.46	1.01	3.06	3.72	5.44	-0.16	1.41	1.7	3.77	0.68	0.83	-1.94
